In test [1] the target is Retinoic acid receptor RXR-alpha (Homo sapiens) (UniProt P19793). Briefly: ATG_RXRa_TRANS: Attagene TRANS-FACTORIAL HepG2 Assay for human Retinoid X Receptor alpha (RXRa) (AID 2283012; active = hit-call score of the fitted dose curve at least 0.9, where 1 is the maximum). The essentials:
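Read-out: fluorescent reporter-transcript fragments quantified by capillary electrophoresis after RT-PCR. Transiently transfected HepG2 cells carrying GAL4-UAS reporters and NR-GAL4 chimeras were exposed to chemical for 24 h; activity scored as increase over DMSO.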

The target of test [2] is human Retinoid X Receptor beta (RXRb), RXRB (gene 6257) (UniProt P28702). Briefly: ATG_RXRb_TRANS: Attagene TRANS-FACTORIAL HepG2 Assay for human Retinoid X Receptor beta (RXRb) (AID 2283013; active = hit-call score of the fitted dose curve at least 0.9, where 1 is the maximum). The essentials:
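Read-out: reporter mRNA induction via RT-PCR plus capillary electrophoresis fluorescence, analysed as signal increase relative to DMSO. Cells were human HepG2, transiently transfected with GAL4-UAS reporter constructs and chimeric receptor-Gal4 fusions, dosed for 24 h.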

The target of test [3] is human RAR-related Orphan Receptor gamma (RORg), RORC (gene 6097) (UniProt P51449). Briefly: ATG_RORg_TRANS: Attagene TRANS-FACTORIAL HepG2 Assay for human RAR-related Orphan Receptor gamma (RORg) (AID 2283011; active = hit-call score of the fitted dose curve at least 0.9, where 1 is the maximum). The gist of the method:
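First, HepG2 liver cells were transfected with GAL4-UAS-driven reporter constructs and the RORg-Gal4 fusion. Next, they were treated with chemical for 24 h. Finally, reporter mRNA was quantified by RT-PCR and capillary electrophoresis, with upward activity fitted against DMSO.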

Test [4] has as its target human Vitamin D Receptor (VDR), VDR (gene 7421) (UniProt P11473). Briefly: ATG_VDR_TRANS: Attagene TRANS-FACTORIAL HepG2 Assay for human Vitamin D Receptor (VDR) (AID 2283022; active = hit-call score of the fitted dose curve at least 0.9, where 1 is the maximum). The essentials:
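Steps: transfect HepG2 with GAL4-UAS-driven reporter constructs; dose compounds 24 h; isolate RNA, reverse-transcribe, PCR-amplify with 6-FAM-labelled primer extension and HpaI digestion; quantify fragments by capillary electrophoresis relative to DMSO.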

The target in test [5] is human Thyroid Receptor alpha (THRa1), THRA (gene 7067) (UniProt P10827). The test can be described thus: ATG_THRa1_TRANS: Attagene TRANS-FACTORIAL HepG2 Assay for human Thyroid Receptor alpha (THRa1) (AID 2283014; active = hit-call score of the fitted dose curve at least 0.9, where 1 is the maximum). The gist of the method:
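Reporter transcript induction, read by capillary electrophoresis of 6-FAM-labelled RT-PCR products, reflects activity of a transfected THRa1-Gal4 fusion in HepG2 liver cells. Cells were dosed for 24 h; activity was fitted in the positive direction against DMSO.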

Read-out in test [6]: E-selectin (Homo sapiens) (UniProt P16581)
Briefly: BSK_3C_Eselectin: BioMAP Diversity Plus: 3C Assay for Eselectin Biomarker Activity (AID 2283015).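 As to outcome: cell surface E-selectin protein quantified by ELISA 24 h after dosing.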 As to conditions: primary human endothelial cells (HUVEC); actives raise or lower the signal. The essentials: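 ELISA read-out of E-selectin on endothelial monolayers after 24 h chemical treatment. Human umbilical vein primary cells served as the system, with DMSO defining baseline activity for bidirectional fitting.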

Read-out in test [7]: Interleukin-1 alpha (IL1a), IL1A (gene 3552)
The test can be described thus: BSK_BE3C_IL1a: BioMAP Diversity Plus: BE3C Assay for Interleukin-1 alpha (IL1a) Biomarker Activity (AID 2283016). As to conditions: primary human bronchial epithelial cells; actives raise or lower the signal. The essentials: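 ELISA read-out of IL-1a from human lung bronchial epithelial primary cells, 24 h post-dose. Gain or loss of signal fitted relative to DMSO negative control.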

Read-out in test [8]: Monocyte Chemoattractant Protein-1 (MCP1), CCL2 (gene 6347)
The test can be described thus: BSK_3C_MCP1: BioMAP Diversity Plus: 3C Assay for Monocyte Chemoattractant Protein-1 (MCP1) Biomarker Activity (AID 2283017). As to conditions: primary human endothelial cells (HUVEC); actives raise or lower the signal. The gist of the method: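 ELISA read-out of MCP-1 from human umbilical vein endothelial cell cultures harvested 24 h post-dosing. Gain or loss of signal was fitted relative to DMSO.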

Read-out in test [9]: Monocyte Chemoattractant Protein-1 (MCP1), CCL2 (gene 6347)
The test can be described thus: BSK_4H_MCP1: BioMAP Diversity Plus: 4H Assay for Monocyte Chemoattractant Protein-1 (MCP1) Biomarker Activity (AID 2283018). As to conditions: primary human endothelial cells (HUVEC); actives raise or lower the signal. The essentials: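 HUVEC primary cells, 24 h post-dose, MCP-1 by ELISA. Gain or loss of signal fitted bidirectionally vs DMSO baseline. Cytotoxicity: SRB stain (0.1% after 10% TCA fixation), read 560 nm, parallel cultures.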

Read-out in test [10]: Human Leukocyte Antigen - DR isotype (HLADR), HLA-DRA (gene 3122)
The test can be described thus: BSK_3C_HLADR: BioMAP Diversity Plus: 3C Assay for Human Leukocyte Antigen - DR isotype (HLADR) Biomarker Activity (AID 2283019).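 As to outcome: ELISA of cell-surface HLA-DR on HUVEC 24 h after dosing.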 As to conditions: primary human endothelial cells (HUVEC); actives raise or lower the signal. The essentials:
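ELISA readout of surface HLA-DR on human umbilical vein endothelium, taken 24 h after chemical treatment. Gain- and loss-of-signal were both fitted relative to DMSO.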

Read-out in test [11]: Interleukin-8 (IL8), CXCL8 (gene 3576)
Briefly: BSK_3C_IL8: BioMAP Diversity Plus: 3C Assay for Interleukin-8 (IL8) Biomarker Activity (AID 2283020). As to conditions: primary human endothelial cells (HUVEC); actives raise or lower the signal. The essentials:
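HUVEC, 3C stimulation; 24 h compound exposure; IL-8 read by ELISA; gain or loss of signal fitted relative to DMSO control.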

Read-out in test [12]: Monokine induced gamma interferon (MIG), CXCL9 (gene 4283)
Briefly: BSK_3C_MIG: BioMAP Diversity Plus: 3C Assay for Monokine induced gamma interferon (MIG) Biomarker Activity (AID 2283021).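 As to AC50: MIG protein level measured by immunoassay in the treated endothelial cultures.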 As to conditions: primary human endothelial cells (HUVEC); actives raise or lower the signal. The gist of the method: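 HUVEC, 3C system; 24 h chemical exposure; MIG by ELISA; bidirectional fit vs DMSO baseline.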

Test [13] is described as follows: BSK_3C_SRB: Viability Assessment in the BioMAP Diversity Plus: 3C Assay (AID 2283023).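 Also: fitted both ways against DMSO so a hit may be signal rise or drop.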 As to conditions: primary human endothelial cells (HUVEC). The essentials: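 Absorbance at 560 nm of sulforhodamine B-stained (0.1%) total protein served as a cytotoxicity readout in human umbilical vein endothelial cells, 24 h after chemical treatment. Signal was fitted bidirectionally relative to DMSO.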

Read-out in test [14]: Matrix Metallopeptidase 1 (MMP1), MMP1 (gene 4312)
Briefly: BSK_BE3C_MMP1: BioMAP Diversity Plus: BE3C Assay for Matrix Metallopeptidase 1 (MMP1) Biomarker Activity (AID 2283024). As to conditions: primary human bronchial epithelial cells; actives raise or lower the signal. The essentials: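 ELISA read-out of MMP1 in human lung bronchial epithelial primary cultures, 24 h post-dose; bidirectional curve fit vs DMSO baseline, gain or loss of signal scored.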

Test [15] in a line: BSK_3C_Vis: BioMAP Diversity Plus: 3C Assay for Morphology Visualization (AID 2283025).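 Also: fitted both ways so gain or loss versus DMSO counts.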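 As to AC50: light microscopy image of cell morphology used as background control.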 As to conditions: primary human endothelial cells (HUVEC). The gist of the method:
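HUVEC, 3C system; light microscopy of morphology at 24 h post-dose. Bidirectional fit vs DMSO baseline. Secondary readout, background-control function.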

The nature of test [16]: BSK_4H_SRB: Viability Assessment in the BioMAP Diversity Plus: 4H Assay (AID 2283027).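 Also: cells exposed to compound for 24 h before staining.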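 As to AC50: curves fitted both ways versus DMSO so AC50 may be loss or gain.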 As to conditions: primary human endothelial cells (HUVEC). The essentials:
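Cytotoxicity readout: sulforhodamine B (0.1%) staining of total protein after 10% TCA fixation, measured at 560 nm in human umbilical vein endothelium at 24 h. DMSO set the baseline; fitting was bidirectional.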

Test [17] in a line: BSK_BE3C_SRB: Viability Assessment in the BioMAP Diversity Plus: BE3C Assay (AID 2283028).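 Also: measured 24 h after chemical dosing.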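 As to AC50: fitted both ways so AC50 may mark signal gain or loss versus DMSO.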 As to conditions: primary human bronchial epithelial cells. The gist of the method:
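Cells (human bronchial epithelial, primary) are treated with chemicals, and after 24 h the parallel cultures are fixed in 10% TCA. These are then stained with 0.1% SRB and read at 560 nm. Gain or loss of signal is fitted relative to DMSO.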

Read-out in test [18]: Pselectin, SELP (gene 6403)
Briefly: BSK_4H_Pselectin: BioMAP Diversity Plus: 4H Assay for Pselectin Biomarker Activity (AID 2283026). As to conditions: primary human endothelial cells (HUVEC); actives raise or lower the signal. The essentials: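 HUVEC, 24 h chemical exposure; P-selectin read by ELISA. Bidirectional curve fit vs DMSO baseline; gain or loss of signal scored.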

Records with an inconclusive call do not appear. The source made the active and inactive calls. The calls were made as follows, unless noted: active = hit-call score of the fitted dose curve at least 0.9, where 1 is the maximum; inactive = score below 0.9.

Chain of human Vitamin D Receptor (VDR), VDR (gene 7421) (P11473 whole entry, looked up, the tested form may be a part): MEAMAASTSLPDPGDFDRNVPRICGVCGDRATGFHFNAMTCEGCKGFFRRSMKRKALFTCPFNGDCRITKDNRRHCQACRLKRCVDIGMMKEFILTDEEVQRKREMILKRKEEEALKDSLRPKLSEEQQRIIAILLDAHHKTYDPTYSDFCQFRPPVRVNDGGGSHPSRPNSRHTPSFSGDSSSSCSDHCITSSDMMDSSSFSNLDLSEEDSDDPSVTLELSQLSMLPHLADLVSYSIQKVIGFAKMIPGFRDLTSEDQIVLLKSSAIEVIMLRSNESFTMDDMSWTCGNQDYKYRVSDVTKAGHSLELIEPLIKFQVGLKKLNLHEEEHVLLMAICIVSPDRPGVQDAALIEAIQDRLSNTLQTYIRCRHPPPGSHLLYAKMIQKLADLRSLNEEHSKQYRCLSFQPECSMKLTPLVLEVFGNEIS
Chain of E-selectin (Homo sapiens) (P16581 whole entry, looked up): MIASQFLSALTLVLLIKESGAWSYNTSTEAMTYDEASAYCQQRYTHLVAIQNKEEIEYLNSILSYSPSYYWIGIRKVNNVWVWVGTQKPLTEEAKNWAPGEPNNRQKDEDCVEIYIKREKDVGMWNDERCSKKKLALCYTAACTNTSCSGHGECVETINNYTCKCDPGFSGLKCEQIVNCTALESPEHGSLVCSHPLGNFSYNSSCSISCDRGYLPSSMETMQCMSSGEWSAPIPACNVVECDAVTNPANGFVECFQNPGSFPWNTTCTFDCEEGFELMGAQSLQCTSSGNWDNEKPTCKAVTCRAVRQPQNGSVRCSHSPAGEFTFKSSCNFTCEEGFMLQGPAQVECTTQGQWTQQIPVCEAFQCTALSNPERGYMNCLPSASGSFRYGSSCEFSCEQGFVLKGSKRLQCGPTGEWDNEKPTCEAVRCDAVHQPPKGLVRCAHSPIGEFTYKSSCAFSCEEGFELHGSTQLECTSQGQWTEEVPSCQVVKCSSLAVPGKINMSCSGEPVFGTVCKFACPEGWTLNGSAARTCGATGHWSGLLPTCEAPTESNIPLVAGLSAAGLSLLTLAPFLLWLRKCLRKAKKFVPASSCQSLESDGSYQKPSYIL
Chain of human Retinoid X Receptor beta (RXRb), RXRB (gene 6257) (P28702 whole entry, looked up, the tested form may be a part): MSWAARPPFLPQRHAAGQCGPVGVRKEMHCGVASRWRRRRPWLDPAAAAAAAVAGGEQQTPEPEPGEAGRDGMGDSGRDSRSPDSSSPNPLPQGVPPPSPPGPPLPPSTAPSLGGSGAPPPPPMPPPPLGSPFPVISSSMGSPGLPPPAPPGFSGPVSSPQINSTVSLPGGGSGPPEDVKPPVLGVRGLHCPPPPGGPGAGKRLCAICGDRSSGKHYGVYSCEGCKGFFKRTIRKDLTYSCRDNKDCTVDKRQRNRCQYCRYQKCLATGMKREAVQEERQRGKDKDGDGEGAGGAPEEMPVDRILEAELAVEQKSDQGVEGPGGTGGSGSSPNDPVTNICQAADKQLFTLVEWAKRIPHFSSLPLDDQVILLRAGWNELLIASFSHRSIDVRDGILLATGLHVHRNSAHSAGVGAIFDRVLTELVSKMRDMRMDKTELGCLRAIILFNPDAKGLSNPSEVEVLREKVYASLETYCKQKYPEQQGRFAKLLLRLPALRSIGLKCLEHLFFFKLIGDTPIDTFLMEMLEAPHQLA
Chain of Retinoic acid receptor RXR-alpha (Homo sapiens) (P19793 whole entry, looked up, the tested form may be a part): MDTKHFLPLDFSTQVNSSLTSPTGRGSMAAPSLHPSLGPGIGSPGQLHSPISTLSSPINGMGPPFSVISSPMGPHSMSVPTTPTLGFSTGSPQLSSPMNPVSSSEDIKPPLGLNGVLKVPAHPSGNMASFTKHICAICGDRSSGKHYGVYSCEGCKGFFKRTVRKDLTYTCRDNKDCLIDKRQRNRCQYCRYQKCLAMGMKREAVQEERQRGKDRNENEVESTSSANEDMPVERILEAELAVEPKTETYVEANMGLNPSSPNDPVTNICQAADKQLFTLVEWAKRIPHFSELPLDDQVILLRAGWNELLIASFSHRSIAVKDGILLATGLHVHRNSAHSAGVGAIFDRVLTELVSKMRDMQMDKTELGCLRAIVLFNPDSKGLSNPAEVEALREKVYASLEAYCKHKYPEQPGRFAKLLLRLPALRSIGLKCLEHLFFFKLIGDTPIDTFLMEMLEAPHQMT
Chain of human RAR-related Orphan Receptor gamma (RORg), RORC (gene 6097) (P51449 whole entry, looked up, the tested form may be a part): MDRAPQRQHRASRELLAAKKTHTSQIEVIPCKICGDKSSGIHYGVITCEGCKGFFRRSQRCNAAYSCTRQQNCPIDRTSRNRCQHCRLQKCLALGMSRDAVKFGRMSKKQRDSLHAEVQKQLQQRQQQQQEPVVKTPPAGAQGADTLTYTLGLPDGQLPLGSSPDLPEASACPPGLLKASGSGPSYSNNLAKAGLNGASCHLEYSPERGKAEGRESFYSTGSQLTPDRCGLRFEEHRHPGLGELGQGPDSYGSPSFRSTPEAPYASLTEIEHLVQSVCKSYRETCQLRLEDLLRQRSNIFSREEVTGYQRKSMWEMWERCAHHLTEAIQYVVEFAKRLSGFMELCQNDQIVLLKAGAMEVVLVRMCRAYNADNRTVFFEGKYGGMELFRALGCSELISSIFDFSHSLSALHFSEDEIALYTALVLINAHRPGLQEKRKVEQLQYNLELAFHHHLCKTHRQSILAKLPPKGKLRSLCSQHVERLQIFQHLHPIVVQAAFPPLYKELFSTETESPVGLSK
Chain of human Thyroid Receptor alpha (THRa1), THRA (gene 7067) (P10827 whole entry, looked up, the tested form may be a part): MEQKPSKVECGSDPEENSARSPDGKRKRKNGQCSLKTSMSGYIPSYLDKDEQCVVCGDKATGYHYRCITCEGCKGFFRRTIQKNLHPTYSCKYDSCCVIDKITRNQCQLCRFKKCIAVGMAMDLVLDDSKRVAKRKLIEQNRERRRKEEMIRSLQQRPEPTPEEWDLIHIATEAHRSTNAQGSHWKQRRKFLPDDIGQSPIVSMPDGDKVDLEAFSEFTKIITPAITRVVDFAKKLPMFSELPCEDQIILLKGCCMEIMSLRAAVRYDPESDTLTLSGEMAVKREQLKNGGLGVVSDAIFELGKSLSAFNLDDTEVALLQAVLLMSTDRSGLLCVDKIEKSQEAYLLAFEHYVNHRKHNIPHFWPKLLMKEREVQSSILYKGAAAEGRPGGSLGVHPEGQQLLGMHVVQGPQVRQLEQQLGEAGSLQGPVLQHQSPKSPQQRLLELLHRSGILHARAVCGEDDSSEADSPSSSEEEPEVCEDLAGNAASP

Regarding `CNC(=O)O/N=C/C(C)(C)S(C)=O` (stereo not given), the outcome in [1] and in [2] was inactive.
Consider `CCc1ccccc1C`, for which the compound was called inactive in [3], in test [1], in [2] and in test [4].
With `CCNc1nc(NC(C)(C)C)nc(SC)n1`, the result in test [1], in [5], in test [6], in test [7], in test [8] and in test [9] was inactive. The outcome in [11], in test [12], in [4], in test [13], in test [14] and in test [15] was inactive. For the same compound, the outcome in test [16] and in test [17] was inactive. The AC50 in test [10] is 20 µM (active).
In the case of `COc1cc2c(cc1OC)[C@@]13CCN4CC5=CCO[C@H]6CC(=O)N2[C@H]1[C@H]6[C@H]5C[C@H]43`, the compound was classed as inactive in test [3], in test [5] and in [4].
On to `ClCc1cccnc1`, for which the compound was classed as inactive in test [1], in test [2] and in [4].
As to `c1cc[c]([Hg][c]2ccccc2)cc1`, the outcome in test [1], in test [2], in [5] and in test [4] was inactive.
`CN(CCCC(=O)c1cccnc1)N=O`: the compound was called inactive in test [3], in test [1], in [2] and in test [4].
For `CC12CC1(C)C(=O)N(c1cc(Cl)cc(Cl)c1)C2=O` (stereo not given), the compound was classed as inactive in [3], in test [1], in test [2], in test [5], in test [6] and in test [7]. The outcome in [9], in [10], in test [11], in test [12], in test [4] and in [13] was inactive. In addition, the outcome in test [14], in [15], in [16] and in test [17] was inactive.
Consider `Nc1ncc([N+](=O)[O-])s1`, for which the compound was called inactive in test [3], in test [2], in test [6], in test [7], in [9] and in test [10]. For the same compound, the result in test [11], in [12], in test [13], in [14], in test [15] and in test [16] was inactive. Besides, the outcome in test [17] was inactive.
As for `C=C(C)C(=O)[O][Sn]([CH2]CCC)([CH2]CCC)[CH2]CCC`, the half-maximal activity concentration (AC50) in test [1] was 0.00348 µM (active); in test [6] it was 0.148 µM (active); in [7], 0.148 µM (active); in test [8] it was 0.46 µM (active); in test [9], 0.663 µM (active); in [10] it was 0.233 µM (active). Also, the AC50 in test [11] was 0.148 µM (active); in test [12] it was 0.148 µM (active); in test [13] it was 0.148 µM (active); in test [14], 0.148 µM (active); in [15] it was 0.468 µM (active); in test [18], 0.148 µM (active). Further, the AC50 in test [16] and in test [17] was 0.148 µM (active) throughout. Moreover, the result in test [5] and in [4] was inactive.
